Results reported in PubChem BioAssay AID1159580 (chemical genetic matrix, 2015).
Hit rate of the full screen: of about 5,500 compounds, about 2,000 (36%) were called active. About 18% were inconclusive and are not listed. No stated cut-off is given here; in the data, active means normalized growth mostly below about 0.91 (no sharp cut-off); inconclusive means no clear call, values can overlap the other calls; inactive means mostly above about 0.92. The list shows a part of the results.

Assay: chemical genetic growth profiling, strain panel (AID 1159580);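 further: tested at 20 µM; growth read once vehicle control cultures reached saturation at 30 °C; 1 = growth at the plate median or of vehicle wells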
Settings: S. cerevisiae deletion strains, growth OD

Measured: normalized growth

CCOC(=O)C1C(c2ccc(Br)cc2)C(C(=O)OCC)C(O)(C(F)(F)F)NC1(O)C(F)(F)F (stereo unspecified)
inactive: locus YAR019C, strain CDC15, stronger effect = lower value 0.999 | locus YBL105C, strain PKC1, stronger effect = lower value 0.991 | locus YBR135W, strain CKS1, stronger effect = lower value 1 | locus YBR136W, strain MEC1, stronger effect = lower value 0.988 | locus YBR160W, strain CDC28, stronger effect = lower value 0.999 | locus YDL017W, strain CDC7, stronger effect = lower value 0.996 | locus YDL028C, strain MPS1, stronger effect = lower value 0.999 | locus YDL101C, strain DUN1, stronger effect = lower value 0.99 | locus YDL108W, strain KIN28, stronger effect = lower value 1 | locus YDL132W, strain cdc53, stronger effect = lower value 0.996 | locus YDL214C, strain PRR2, stronger effect = lower value 0.961 | locus YDR052C, strain DBF4, stronger effect = lower value 0.994 | locus YDR054C, strain cdc34, stronger effect = lower value 0.992 | locus YDR226W, strain ADK1, stronger effect = lower value 0.998 | locus YDR477W, strain SNF1, stronger effect = lower value 0.994 | locus YER123W, strain YCK3, stronger effect = lower value 0.917 | locus YER133W, strain GLC7, stronger effect = lower value 0.969 | locus YFL009W, strain cdc4, stronger effect = lower value 0.998 | locus YFL029C, strain CAK1, stronger effect = lower value 0.994 | locus YFR003C, strain YPI1, stronger effect = lower value 0.995 | locus YFR019W, strain FAB1, stronger effect = lower value 0.878 | locus YFR028C, strain CDC14, stronger effect = lower value 0.995 | locus YGR040W, strain KSS1, stronger effect = lower value 0.99 | locus YGR052W, strain FMP48, stronger effect = lower value 1 | locus YGR092W, strain DBF2, stronger effect = lower value 0.993 | locus YHR030C, strain SLT2, stronger effect = lower value 0.941 | locus YHR079C, strain IRE1, stronger effect = lower value 0.981 | locus YHR082C, strain KSP1, stronger effect = lower value 0.961 | locus YHR205W, strain SCH9, stronger effect = lower value 0.91 | locus YIL147C, strain SLN1, stronger effect = lower value 0.999 | locus YJL095W, strain BCK1, stronger effect = lower value 0.97 | locus YJL128C, strain PBS2, stronger effect = lower value 0.967 | locus YJL157C, strain FAR1, stronger effect = lower value 0.975 | locus YJR016C, strain ILV3, stronger effect = lower value 0.997 | locus YJR066W, strain TOR1 (second series), stronger effect = lower value 0.943 | locus YJR066W, strain TOR1, stronger effect = lower value 0.911 | locus YKL048C, strain ELM1, stronger effect = lower value 0.986 | locus YKL067W, strain YNK1, stronger effect = lower value 0.974 | locus YKL101W, strain HSL1, stronger effect = lower value 1 | locus YKL193C, strain SDS22, stronger effect = lower value 0.998 | locus YKL203C, strain TOR2, stronger effect = lower value 1.03 | locus YLR113W, strain HOG1, stronger effect = lower value 0.91 | locus YLR133W, strain CKI1, stronger effect = lower value 0.97 | locus YLR403W, strain SFP1, stronger effect = lower value 0.966 | locus YML070W, strain DAK1, stronger effect = lower value 0.956 | locus YMR001C, strain CDC5, stronger effect = lower value 0.987 | locus YMR205C, strain PFK2 (second series), stronger effect = lower value 0.988 | locus YMR277W, strain FCP1, stronger effect = lower value 0.996 | locus YNL006W, strain LST8, stronger effect = lower value 0.999 | locus YNL020C, strain ARK1, stronger effect = lower value 0.99 | locus YNL161W, strain CBK1, stronger effect = lower value 0.999 | locus YNL183C, strain NPR1, stronger effect = lower value 0.942 | locus YNL207W, strain RIO2, stronger effect = lower value 0.996 | locus YNL222W, strain SSU72, stronger effect = lower value 0.999 | locus YNL307C, strain MCK1 (second series), stronger effect = lower value 0.969 | locus YOL078W, strain AVO1, stronger effect = lower value 1 | locus YOL136C, strain PFK27, stronger effect = lower value 0.947 | locus YOR061W, strain CKA2, stronger effect = lower value 0.995 | locus YOR119C, strain RIO1, stronger effect = lower value 1.01 | locus YOR231W, strain MKK1, stronger effect = lower value 0.984 | locus YOR329C, strain SCD5, stronger effect = lower value 0.995 | locus YPL031C, strain PHO85, stronger effect = lower value 0.999 | locus YPL153C, strain RAD53, stronger effect = lower value 0.989 | locus YPL204W, strain HRR25, stronger effect = lower value 0.985 | locus YPL209C, strain IPL1, stronger effect = lower value 0.996 | locus YPL256C, strain CLN2, stronger effect = lower value 0.9 | locus YPR025C, strain CCL1, stronger effect = lower value 0.997 | locus YPR106W, strain ISR1, stronger effect = lower value 0.99 | locus YPR111W, strain DBF20, stronger effect = lower value 0.99 | strain NNK1, stronger effect = lower value 0.992 | strain TSCII, stronger effect = lower value 0.998
